# Source: PubChem BioAssay
# Values joined by “and” are separate entries in the source; they are usually repeats but may differ in a detail not shown here. Equal values may be shown once. Inconclusive results are not listed. Active and inactive are the calls of the source.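 How the source made its calls, unless noted: active means normalized viability below 100% at a tested concentration; inactive means the rest.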
# Assays:
# [1] = growth inhibition of DIPG glioma cells, dose response, cell-based, SU-DIPG-XVII, MIPE5.0, CellTiter-Glo, qHTS (AID 1347060; cut-off not given, nearly all actives have AC50 up to about 26 µM;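 further: cells exposed to compound for 48 hours before viability readout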); conditions: SU-DIPG-XVII viability, CellTiter-Glo ATP luminescence
# [2] = growth inhibition of DIPG glioma cells, dose response, cell-based, SU-DIPG-XIII, MIPE4.0, CellTiter-Glo, qHTS (AID 1347061; cut-off not given, nearly all actives have AC50 up to about 37 µM;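 further: cells exposed to compound for 48 hours before readout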); conditions: SU-DIPG-XIII viability, CellTiter-Glo ATP luminescence
# [3] = growth inhibition of DIPG glioma cells, dose response, cell-based, SU-DIPG-IV, MIPE4.0, CellTiter-Glo, qHTS (AID 1347063; cut-off not given, nearly all actives have AC50 up to about 30 µM;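 further: compound exposure lasted 48 hours before the viability readout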); conditions: SU-DIPG-IV viability, CellTiter-Glo ATP luminescence
# [4] = growth inhibition of DIPG glioma cells, dose response, cell-based, SU-DIPG-XIII, MIPE5.0, CellTiter-Glo, qHTS (AID 1347064; cut-off not given, nearly all actives have AC50 up to about 23 µM;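 on AC50: cells exposed to compound for 48 hours before the viability read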); conditions: SU-DIPG-XIII viability, CellTiter-Glo ATP luminescence
# [5] = viability loss in pontine glioma line – cell-based, SU-DIPG-XXV, MIPE5.0, CellTiter-Glo, qHTS, dose response (AID 1347065; cut-off not given, nearly all actives have AC50 up to about 26 µM;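 further: cells exposed to compound for 48 hours before ATP readout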); conditions: CellTiter-Glo ATP luminescence
# [6] = SU-DIPG-VI glioma cell viability, MIPE4.0 library, CellTiter-Glo luminescence, qHTS (AID 1347066; cut-off not given, nearly all actives have AC50 up to about 30 µM;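 further: cells exposed to compound for 48 hours before readout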); conditions: CellTiter-Glo ATP luminescence
# [7] = growth inhibition of DIPG glioma cells, dose response, cell-based, JHH-DIPG-1, MIPE4.0, CellTiter-Glo, qHTS (AID 1347062; cut-off not given, nearly all actives have AC50 up to about 27 µM); conditions: JHH-DIPG-1 viability, CellTiter-Glo ATP luminescence
# [8] = JHH-DIPG-1 glioma cell viability, MIPE5.0 library, CellTiter-Glo luminescence, qHTS (AID 1347067; cut-off not given, nearly all actives have AC50 up to about 26 µM;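 further: cells exposed to compound for 48 hours before readout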); conditions: JHH-DIPG-1 glioma viability, CellTiter-Glo ATP luminescence
# [9] = SU-DIPG-XXV glioma cell viability, MIPE5.0 library, qHTS (AID 1347068; cut-off not given, nearly all actives have IC50 up to about 30 µM)
# [10] = sensitizers of A549 cells to miR-34 induction, primary screen, imaging, A549 dox-inducible miR-34, nuclei and caspase counts (AID 1347080;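 active means compounds whose cell count with miR-34 switched on is under 0.7 times the count with it off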); conditions: A549 miR-34 inducible, Hoechst nuclei count, 48 h
# [11] = modifiers of HSF1 nuclear foci, imaging, Selleck Cancer Library (AID 1347162; in the data active means plate-normalised HSF1 focus index below about 0.46); conditions: human cells, at 10 µM; SSMD: measured here: HSF1 foci SSMD mean; cell count: measured here: cell number; plate-normalised HSF1 focus index: stronger effect = lower value
# [12] = survival rescue of mitochondrial mutant cells in low glucose, primary screen, MELAS cybrids, Rieske KO mouse fibroblasts, CellTiter-Glo (AID 1508586;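 active means mean z-score across replicates of 1.96 or higher in either the MELAS or the Rieske mutant cell line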;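 further: z relative to plate mean and SD of compound and empty wells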)
# [13] = ovarian cancer cell viability with rucaparib, profiling panel, oncology-focused library, rucaparib conditional (AID 1508598); conditions: patient-derived ovarian cancer cells, CellTiter-Glo viability, 144 h, stronger effect = lower value
# [14] = LFS_MB_P medulloblastoma growth inhibition, cell-based, chromothripsis tumors, cisplatin or BGB combos (AID 1671449; in the data active means inhibition above about 80%;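 further: cells exposed for 96 hours; 0% = vehicle DMSO and 100% = killing by high DMSO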); conditions: LFS_MB_P medulloblastoma cells
# [15] = HDN33 neuroblastoma growth inhibition, cell-based, chromothripsis tumors, cisplatin or BGB combos (AID 1671450; in the data active means inhibition above about 80%;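 further: cells exposed to compound for four days; 0% = vehicle DMSO and 100% = cell killing by high DMSO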); conditions: HDN33 neuroblastoma cells, stronger effect = higher value
# [16] = ICB984 medulloblastoma cell growth inhibition, synergistic combos for chromothripsis tumors, cisplatin or BGB combos (AID 1671451; call rule not given here;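 further: cells exposed for 96 hours before readout; 0% = vehicle DMSO and 100% = killing by high DMSO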); conditions: ICB984 medulloblastoma cells, drug combinations, stronger effect = higher value
# [17] = HTB85 osteosarcoma cell growth inhibition, synergistic combos for chromothripsis tumors, BGB or cisplatin IC20 combos (AID 1671453; in the data active means inhibition above about 80%;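 further: cells exposed for 96 hours before readout; 0% = vehicle DMSO and 100% = high DMSO killing control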); conditions: HTB85 osteosarcoma cells, drug combinations, stronger effect = higher value
# [18] = MDA-MB-436 breast carcinoma cell growth inhibition, synergistic combos for chromothripsis tumors, BGB or cisplatin combos (AID 1671458; call rule not given here;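 further: cells exposed for 96 hours; 0% = vehicle DMSO and 100% = killing by high DMSO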); conditions: MDA-MB-436 breast carcinoma growth inhibition, drug combinations, stronger effect = higher value
# [19] = growth inhibition of BT084 medulloblastoma cells, cell-based, ICGC_MB145, cisplatin and BGB IC40 combos (AID 1671461; in the data active means inhibition above about 80%;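 further: cells exposed to drugs for 96 hours; 0% = vehicle DMSO and 100% = high DMSO full killing control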); conditions: drug combinations, stronger effect = higher value
# [20] = growth inhibition of RCMB18 medulloblastoma cells, cell-based, cisplatin and BGB IC40 combos (AID 1671462; in the data active means inhibition above about 80%;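 further: cells exposed to compound for four days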); conditions: stronger effect = higher value
compound,measurement,setting,value
Cc1nc(NC(=O)N2CCC[C@H]2C(N)=O)sc1-c1ccnc(C(C)(C)C(F)(F)F)c1,AC50,[1],5.9 µM (active)
same,AC50,[2],1.87 µM (active)
same,AC50,[3],1.05 µM (active)
same,AC50,[4],4.68 µM (active)
same,AC50,[5],3.32 µM (active)
same,AC50,[6],1.66 µM (active)
O=C(c1cc(Cc2n[nH]c(=O)c3ccccc23)ccc1F)N1CCN(C(=O)C2CC2)CC1,AC50,[1],20.9 µM (active)
same,AC50,[2],18.7 µM (active)
same,outcome,[7],inactive
same,outcome,[4],inactive
same,outcome,[6],inactive
same,outcome,[8],inactive
same,outcome,[9],inactive
same,fold change,"[10]; stronger effect = lower value, cell number ratio, induced over uninduced",0.871 (inactive)
same,fold change,[10]; measured here: relative caspase fold change +Dox/-Dox,1.53
same,cell count,"[10]; measured here: total cells with miR-34 induction, stronger effect = lower value",4680
same,cell count,[10]; measured here: total cells without miR-34 induction,5380
same,SSMD,[11],2.16
same,cell count,[11],7320
same,plate-normalised HSF1 focus index,[11],1.13 (inactive)
same,z-score,"[12]; MELAS cybrid survival, CellTiter-Glo 48 h, stronger effect = higher value",-0.516 (inactive)
same,z-score,"[12]; Rieske KO mouse fibroblast survival, CellTiter-Glo 72 h",0.876
same,viability,"[13]; at 0.000305 µM, OCI-C5x cells, with rucaparib 10 µM, 100% = cells with rucaparib alone",125% (inactive)
same,viability,"[13]; at 0.000305 µM, OCI-C5x cells, without rucaparib",123% (inactive)
same,viability,"[13]; at 0.000305 µM, OCI-P5x cells, with rucaparib 20 µM, 100% = cells with rucaparib alone",96.5% (active)
same,viability,"[13]; at 0.000305 µM, OCI-P5x cells, without rucaparib",101% (inactive)
same,viability,"[13]; at 0.00122 µM, OCI-C5x cells, with rucaparib 10 µM, 100% = cells with rucaparib alone",132% (inactive)
same,viability,"[13]; at 0.00122 µM, OCI-C5x cells, without rucaparib",122% (inactive)
same,viability,"[13]; at 0.00122 µM, OCI-P5x cells, with rucaparib 20 µM, 100% = cells with rucaparib alone",104% (inactive)
same,viability,"[13]; at 0.00122 µM, OCI-P5x cells, without rucaparib",97% (active)
same,viability,"[13]; at 0.00488 µM, OCI-C5x cells, with rucaparib 10 µM, 100% = cells with rucaparib alone",128% (inactive)
same,viability,"[13]; at 0.00488 µM, OCI-C5x cells, without rucaparib",120% (inactive)
same,viability,"[13]; at 0.00488 µM, OCI-P5x cells, with rucaparib 20 µM, 100% = cells with rucaparib alone",101% (inactive)
same,viability,"[13]; at 0.00488 µM, OCI-P5x cells, without rucaparib",92.4% (active)
same,viability,"[13]; at 0.0195 µM, OCI-C5x cells, with rucaparib 10 µM, 100% = cells with rucaparib alone",114% (inactive)
same,viability,"[13]; at 0.0195 µM, OCI-C5x cells, without rucaparib",123% (inactive)
same,viability,"[13]; at 0.0195 µM, OCI-P5x cells, with rucaparib 20 µM, 100% = cells with rucaparib alone",96.5% (active)
same,viability,"[13]; at 0.0195 µM, OCI-P5x cells, without rucaparib",87.9% (active)
same,viability,"[13]; at 0.0781 µM, OCI-C5x cells, with rucaparib 10 µM, 100% = cells with rucaparib alone",118% (inactive)
same,viability,"[13]; at 0.0781 µM, OCI-C5x cells, without rucaparib",119% (inactive)
same,viability,"[13]; at 0.0781 µM, OCI-P5x cells, with rucaparib 20 µM, 100% = cells with rucaparib alone",104% (inactive)
same,viability,"[13]; at 0.0781 µM, OCI-P5x cells, without rucaparib",96% (active)
same,viability,"[13]; at 0.313 µM, OCI-C5x cells, with rucaparib 10 µM, 100% = cells with rucaparib alone",118% (inactive)
same,viability,"[13]; at 0.313 µM, OCI-C5x cells, without rucaparib",123% (inactive)
same,viability,"[13]; at 0.313 µM, OCI-P5x cells, with rucaparib 20 µM, 100% = cells with rucaparib alone",96.9% (active)
same,viability,"[13]; at 0.313 µM, OCI-P5x cells, without rucaparib",85.5% (active)
same,viability,"[13]; at 1.25 µM, OCI-C5x cells, with rucaparib 10 µM, 100% = cells with rucaparib alone",123% (inactive)
same,viability,"[13]; at 1.25 µM, OCI-C5x cells, without rucaparib",117% (inactive)
same,viability,"[13]; at 1.25 µM, OCI-P5x cells, with rucaparib 20 µM, 100% = cells with rucaparib alone",94.6% (active)
same,viability,"[13]; at 1.25 µM, OCI-P5x cells, without rucaparib",75.5% (active)
same,viability,"[13]; at 5 µM, OCI-C5x cells, with rucaparib 10 µM, 100% = cells with rucaparib alone",105% (inactive)
same,viability,"[13]; at 5 µM, OCI-C5x cells, without rucaparib",115% (inactive)
same,viability,"[13]; at 5 µM, OCI-P5x cells, with rucaparib 20 µM, 100% = cells with rucaparib alone",86.1% (active)
same,viability,"[13]; at 5 µM, OCI-P5x cells, without rucaparib",66.2% (active)
same,inhibition,"[14]; at 0.5 µM, stronger effect = higher value",-24.7% (inactive) and -29.1% (inactive)
same,inhibition,"[14]; measured here: combination with BGB IC20, at 0.005 µM",-26.5% and -12.3%
same,inhibition,"[14]; measured here: combination with BGB IC40, at 0.005 µM",-9.06% and -12.6%
same,inhibition,"[14]; measured here: combination with BGB IC40, at 0.05 µM",-0.874% and -8.68%
same,inhibition,"[14]; measured here: combination with cisplatin, at 0.5 µM, stronger effect = higher value",-41.7% and -35.8%
same,inhibition,"[14]; measured here: combination with cisplatin, at 5 µM, stronger effect = higher value",-43.9% and -38.7%
same,inhibition,"[15]; BGB combo, at 5 µM",14.5% and 9.24%
same,inhibition,[15]; at 0.5 µM,9.6% (inactive) and 3.35% (inactive)
same,inhibition,"[15]; cisplatin combo, at 5 µM",34.3% and 41.4%
same,inhibition,"[15]; measured here: with BGB IC20 combination, at 0.5 µM",5.51% and -1.25%
same,inhibition,"[15]; measured here: with cisplatin IC20 combination, at 0.5 µM",12.4% and 7.9%
same,inhibition,"[15]; single agent, at 5 µM",33% and 44.4%
same,inhibition,"[16]; BGB IC20 combo, at 0.005 µM",-15.2% and -6.05%
same,inhibition,"[16]; BGB IC40 combo, at 0.005 µM",-0.22% and -27.2%
same,inhibition,"[16]; BGB IC40 combo, at 0.05 µM",-4.94% and -12.9%
same,inhibition,[16]; at 0.5 µM,-19.9% (inactive) and -38.5% (inactive)
same,inhibition,"[16]; cisplatin combo, at 0.05 µM",-4.94% and -17.3%
same,inhibition,"[16]; cisplatin combo, at 0.5 µM",-29% and -53.3%
same,inhibition,"[16]; cisplatin combo, at 5 µM",-23.6% and -39.9%
same,inhibition,"[16]; measured here: 5 uM single agent, at 5 µM",-15.8% and -10.7%
same,inhibition,[17]; at 0.5 µM,-1.59% (inactive) and -5.82% (inactive)
same,inhibition,"[17]; measured here: with BGB IC20, at 0.5 µM",-20% and -25.5%
same,inhibition,"[17]; measured here: with BGB IC20, at 5 µM",-17% and 2.87%
same,inhibition,"[17]; measured here: with cisplatin IC20, at 0.5 µM",8.83% and 6.96%
same,inhibition,"[17]; measured here: with cisplatin IC20, at 5 µM",18.3% and 28.5%
same,inhibition,"[17]; single agent, at 5 µM",9.91% and 21.3%
same,inhibition,[18]; at 0.5 µM,6.46% (inactive) and -12% (inactive)
same,inhibition,"[18]; measured here: BGB combination, at 0.5 µM",1.64% and -35.6%
same,inhibition,"[18]; measured here: BGB combination, at 5 µM",-1.2% and -15.8%
same,inhibition,"[18]; measured here: cisplatin combination, at 0.5 µM",-0.142% and -2.85%
same,inhibition,"[18]; measured here: cisplatin combination, at 5 µM",30.4% and 14.1%
same,inhibition,[19]; at 0.5 µM,-15.3% (inactive) and -32.2% (inactive)
same,inhibition,"[19]; cisplatin combination, at 0.5 µM",-11.1% and -29.9%
same,inhibition,"[19]; cisplatin combination, at 5 µM",-16.5% and -11.4%
same,inhibition,"[19]; measured here: BGB IC40 combination 0.05 uM, at 0.05 µM",-6.85% and 14.5%
same,inhibition,"[19]; single agent, at 5 µM",-19.8% and -50%
same,inhibition,[20]; at 0.5 µM,-14.1% (inactive) and 10.3% (inactive)
same,inhibition,"[20]; cisplatin combo, at 5 µM",0.788% and 11.5%
same,inhibition,"[20]; measured here: BGB IC40 combination, at 0.05 µM",-1.19% and -22.9%
same,inhibition,"[20]; measured here: combination with cisplatin, at 0.5 µM",-43.2% and 20.2%
same,inhibition,"[20]; single agent, at 5 µM",-22.3% and -45%
